Experimental data published in paper PMC8159961, “Exploring protein hotspots by optimized fragment pharmacophores” (Nature Communications, 2021).

The molecules below were run against histone methyltransferase SET domain containing 2 (SETD2) (Homo sapiens, UniProt Q9BYW2) (assay: primary screen, binary call; higher = more effect of the substance).
Experimental: The Chemiluminescence assay evaluates SETD2 specific tri -methylation activity towards histone H3K36. The kit consist s of recombinant SETD2, S-adenosylmethionine and a specific H3K36me3 antibody and was performed according to the manufacturer’s protocol (Catalo g- No. 52060, https://bpsbioscience.com/setd2 -chemiluminescent-assay-kit-52060). Values were blank corrected and normalized . Enzymatic activities were calculated relative to the positive control of the kit (full enzymatic activity) and to the known SET doma in inhibitor Sinefungin28 used as negative control (complete enzymatic activity inhibition). Compounds used were diluted in DMSO.

Chain of histone methyltransferase SET domain containing 2 (SETD2) (Q9BYW2 whole entry, looked up, the tested form may be a part): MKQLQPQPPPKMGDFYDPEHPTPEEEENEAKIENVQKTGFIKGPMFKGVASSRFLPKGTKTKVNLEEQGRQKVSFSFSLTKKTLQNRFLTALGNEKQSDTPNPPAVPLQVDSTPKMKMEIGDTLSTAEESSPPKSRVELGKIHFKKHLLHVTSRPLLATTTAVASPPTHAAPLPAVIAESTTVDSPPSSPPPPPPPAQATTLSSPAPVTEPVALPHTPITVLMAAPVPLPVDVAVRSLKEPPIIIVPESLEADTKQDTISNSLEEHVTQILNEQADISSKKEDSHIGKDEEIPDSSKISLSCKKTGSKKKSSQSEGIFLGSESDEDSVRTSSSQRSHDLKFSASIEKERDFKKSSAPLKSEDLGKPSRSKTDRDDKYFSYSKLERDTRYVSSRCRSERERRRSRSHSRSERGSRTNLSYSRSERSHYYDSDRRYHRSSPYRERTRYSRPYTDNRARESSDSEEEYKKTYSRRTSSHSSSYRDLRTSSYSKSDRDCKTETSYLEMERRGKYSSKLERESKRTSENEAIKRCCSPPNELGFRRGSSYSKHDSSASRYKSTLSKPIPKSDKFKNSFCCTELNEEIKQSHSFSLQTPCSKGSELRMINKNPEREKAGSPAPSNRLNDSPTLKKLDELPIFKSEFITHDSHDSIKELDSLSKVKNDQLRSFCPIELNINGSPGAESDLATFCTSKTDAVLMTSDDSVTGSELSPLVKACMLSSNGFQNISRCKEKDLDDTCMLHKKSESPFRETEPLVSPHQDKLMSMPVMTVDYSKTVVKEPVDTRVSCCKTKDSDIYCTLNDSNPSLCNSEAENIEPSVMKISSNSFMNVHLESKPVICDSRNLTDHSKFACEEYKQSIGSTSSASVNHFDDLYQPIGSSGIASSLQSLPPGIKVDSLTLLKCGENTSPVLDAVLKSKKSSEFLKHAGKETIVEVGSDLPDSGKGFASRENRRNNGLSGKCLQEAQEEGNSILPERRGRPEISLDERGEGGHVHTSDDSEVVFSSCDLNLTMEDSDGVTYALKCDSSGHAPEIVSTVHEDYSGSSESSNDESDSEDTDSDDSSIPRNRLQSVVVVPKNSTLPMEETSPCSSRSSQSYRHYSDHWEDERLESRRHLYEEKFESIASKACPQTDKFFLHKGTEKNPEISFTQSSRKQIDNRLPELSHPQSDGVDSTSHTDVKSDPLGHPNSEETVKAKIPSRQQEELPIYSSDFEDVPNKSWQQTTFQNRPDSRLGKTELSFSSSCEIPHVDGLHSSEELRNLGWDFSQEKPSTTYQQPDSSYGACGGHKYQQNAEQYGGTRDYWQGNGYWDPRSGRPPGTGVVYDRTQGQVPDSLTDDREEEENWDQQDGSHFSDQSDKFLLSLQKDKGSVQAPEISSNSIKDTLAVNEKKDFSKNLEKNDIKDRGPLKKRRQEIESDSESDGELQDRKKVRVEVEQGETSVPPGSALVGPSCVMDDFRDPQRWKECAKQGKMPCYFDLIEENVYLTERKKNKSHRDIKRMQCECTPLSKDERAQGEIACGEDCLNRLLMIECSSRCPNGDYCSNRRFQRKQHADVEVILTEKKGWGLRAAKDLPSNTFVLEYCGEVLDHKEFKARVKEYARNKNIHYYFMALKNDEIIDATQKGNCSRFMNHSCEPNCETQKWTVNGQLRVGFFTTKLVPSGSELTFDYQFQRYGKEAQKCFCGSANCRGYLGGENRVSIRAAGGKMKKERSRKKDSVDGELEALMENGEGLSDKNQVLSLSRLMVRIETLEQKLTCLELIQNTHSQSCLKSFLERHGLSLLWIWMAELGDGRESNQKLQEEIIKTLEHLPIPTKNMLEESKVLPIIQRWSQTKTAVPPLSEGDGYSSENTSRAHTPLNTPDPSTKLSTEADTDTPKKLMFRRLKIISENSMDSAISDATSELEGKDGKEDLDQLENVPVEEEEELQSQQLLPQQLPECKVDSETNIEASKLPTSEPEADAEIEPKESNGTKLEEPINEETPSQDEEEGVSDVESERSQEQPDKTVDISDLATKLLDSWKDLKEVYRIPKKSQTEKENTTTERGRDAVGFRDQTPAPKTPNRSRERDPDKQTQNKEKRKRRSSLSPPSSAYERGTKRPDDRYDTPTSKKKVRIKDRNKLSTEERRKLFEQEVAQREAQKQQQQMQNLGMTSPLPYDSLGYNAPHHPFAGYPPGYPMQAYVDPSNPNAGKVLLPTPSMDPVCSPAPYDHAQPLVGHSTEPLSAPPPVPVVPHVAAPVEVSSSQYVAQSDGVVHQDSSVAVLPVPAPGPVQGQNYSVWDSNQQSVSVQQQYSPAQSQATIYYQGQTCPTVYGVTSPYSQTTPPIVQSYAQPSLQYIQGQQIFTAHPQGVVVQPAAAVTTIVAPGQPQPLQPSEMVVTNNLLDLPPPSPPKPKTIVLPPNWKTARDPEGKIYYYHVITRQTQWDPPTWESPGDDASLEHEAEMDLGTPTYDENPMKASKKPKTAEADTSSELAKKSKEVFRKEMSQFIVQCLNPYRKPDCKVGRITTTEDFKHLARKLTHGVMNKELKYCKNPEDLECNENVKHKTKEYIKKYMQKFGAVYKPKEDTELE

SETD2, inactive:
O=C1CNCCN1c1ccccc1 0
COc1ccccc1C1CCNCC1 0
O=C1CC(CSc2ccc(Cl)cc2)=NN1 0
O=C(CN1CCCC1)c1ccccc1Cl 0
Cc1ccc(-c2ccc(O)cc2)cc1 0
Cc1cnc(C(F)(F)F)cn1 0
Clc1ccc2nnnn2n1 0
O=C1CCCc2occc21 0
O=c1ccc2c([nH]1)CCCC2 0
Cc1cc(-c2ccccc2)n[nH]1 0
O=C(O)C1CCCN(C(=O)N2CCCC2)C1 (centres unmarked) 0
